Assay results taken from PubChem BioAssay (NCATS).
“And” between values parts separate entries of the source, which are not always exact repeats. Equal entries are not always repeated. Inconclusive results are not listed. Where a call stands in place of a potency, no number is given. The source made the active and inactive calls. Unless noted, calls follow the shape of the full dose curve.

Experiments:
[1] = molecular target: Estrogen receptor (Homo sapiens) (UniProt P03372); experiment: qHTS assay for small molecule agonists of estrogen receptor alpha signaling (AID 588514); also: nearly all actives have a fitted effect of over 70% in size
Sequence of Estrogen receptor (Homo sapiens) (P03372 whole entry, looked up): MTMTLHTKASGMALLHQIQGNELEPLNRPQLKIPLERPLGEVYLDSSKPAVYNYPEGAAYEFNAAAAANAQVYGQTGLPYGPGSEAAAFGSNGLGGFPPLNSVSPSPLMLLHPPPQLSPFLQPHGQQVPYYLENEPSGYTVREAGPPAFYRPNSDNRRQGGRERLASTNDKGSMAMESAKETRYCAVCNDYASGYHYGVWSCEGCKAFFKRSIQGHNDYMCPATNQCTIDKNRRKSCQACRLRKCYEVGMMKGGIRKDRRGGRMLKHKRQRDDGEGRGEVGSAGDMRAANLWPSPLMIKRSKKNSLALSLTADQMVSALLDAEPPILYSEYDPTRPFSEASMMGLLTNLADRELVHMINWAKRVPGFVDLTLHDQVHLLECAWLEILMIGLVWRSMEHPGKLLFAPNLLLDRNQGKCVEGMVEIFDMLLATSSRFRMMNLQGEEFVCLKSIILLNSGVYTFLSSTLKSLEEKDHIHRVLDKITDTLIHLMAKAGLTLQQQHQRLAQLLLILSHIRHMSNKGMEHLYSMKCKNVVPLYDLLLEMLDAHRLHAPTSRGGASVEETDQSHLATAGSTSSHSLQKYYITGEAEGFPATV
Summary of the method: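 Reporter-gene assay. […] controls beta-lactamase in HEK 293 GripTite cells; after 18 hrs with compound, CCF4 substrate is added for 2 hrs and fluorescence is read.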

[2] = molecular target: Bile acid receptor (Homo sapiens) (UniProt Q96RI1); experiment: qHTS assay for small molecule antagonists of farnesoid X receptor signaling (AID 588526)
Summary of the method: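 Antagonist mode: titrated compounds tested against chenodeoxycholic acid stimulation (normalized to 50 uM CDCA and DMSO) in GeneBLAzer HEK293T cells for 16 h. Beta-lactamase read by CCF4 fluorescence; IC50 from Hill fits.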

[3] = molecular target: Bile acid receptor (Homo sapiens) (UniProt Q96RI1); experiment: qHTS assay for small molecule agonists of farnesoid X receptor signaling (AID 588527); details: HEK293T FXR-UAS-bla, beta-lactamase ratio, 16 h; activation: stronger effect = higher value
Summary of the method: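 FXR-UAS-bla HEK293T, 10% dialyzed FBS; cpds up to 92 uM titration, 16 h 37 C; CCF4 dye 2 h RT; fluorescence. Normalized to chenodeoxycholic acid 100 uM (100%) and DMSO (0%); Hill fit gives EC50, efficacy.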

[4] = molecular target: Glucocorticoid receptor (Homo sapiens) (UniProt P04150); experiment: qHTS assay for small molecule antagonists of glucocorticoid receptor signaling (AID 588533; active = well fitted inhibition curve with a large enough effect in the signal ratio, with a control signal flat, not every such curve was filed as active; the % refers to the signal ratio)
Sequence of Glucocorticoid receptor (Homo sapiens) (P04150 whole entry, looked up, the tested form may be a part): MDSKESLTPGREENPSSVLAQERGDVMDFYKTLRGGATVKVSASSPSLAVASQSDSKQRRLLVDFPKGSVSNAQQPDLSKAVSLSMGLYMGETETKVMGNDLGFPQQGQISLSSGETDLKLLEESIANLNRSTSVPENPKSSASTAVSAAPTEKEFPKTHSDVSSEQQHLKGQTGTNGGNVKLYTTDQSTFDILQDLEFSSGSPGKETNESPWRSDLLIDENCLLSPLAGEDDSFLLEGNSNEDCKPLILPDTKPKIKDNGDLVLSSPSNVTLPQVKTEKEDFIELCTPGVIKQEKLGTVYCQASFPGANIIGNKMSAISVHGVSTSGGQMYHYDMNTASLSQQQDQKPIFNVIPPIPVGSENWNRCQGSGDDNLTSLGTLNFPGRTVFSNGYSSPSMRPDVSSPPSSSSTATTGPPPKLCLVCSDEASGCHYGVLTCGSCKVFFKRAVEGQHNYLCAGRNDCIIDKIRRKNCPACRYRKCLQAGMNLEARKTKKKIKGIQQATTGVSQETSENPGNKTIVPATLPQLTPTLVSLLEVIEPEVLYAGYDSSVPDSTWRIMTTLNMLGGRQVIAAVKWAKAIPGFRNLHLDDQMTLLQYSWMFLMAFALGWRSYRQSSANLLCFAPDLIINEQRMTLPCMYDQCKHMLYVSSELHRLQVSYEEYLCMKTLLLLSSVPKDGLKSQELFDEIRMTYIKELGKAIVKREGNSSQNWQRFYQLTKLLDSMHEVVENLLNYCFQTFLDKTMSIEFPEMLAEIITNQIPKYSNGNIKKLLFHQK
Summary of the method: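 Antagonist-mode qHTS: compound titrations added to GRE-bla HeLa cells, then dexamethasone 2 nM final; 18 h, 37 C. CCF4 FRET fluorescence normalized to dexamethasone and DMSO; IC50 from Hill fit.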

[5] = molecular target: Peroxisome proliferator-activated receptor delta (Homo sapiens) (UniProt Q03181); experiment: qHTS assay for small molecule antagonists of peroxisome proliferator-activated receptor delta signaling (AID 588535; active = well fitted inhibition curve with a large enough effect in the signal ratio, with a control signal flat, not every such curve was filed as active; the % refers to the signal ratio)
Sequence of Peroxisome proliferator-activated receptor delta (Homo sapiens) (Q03181 whole entry, looked up): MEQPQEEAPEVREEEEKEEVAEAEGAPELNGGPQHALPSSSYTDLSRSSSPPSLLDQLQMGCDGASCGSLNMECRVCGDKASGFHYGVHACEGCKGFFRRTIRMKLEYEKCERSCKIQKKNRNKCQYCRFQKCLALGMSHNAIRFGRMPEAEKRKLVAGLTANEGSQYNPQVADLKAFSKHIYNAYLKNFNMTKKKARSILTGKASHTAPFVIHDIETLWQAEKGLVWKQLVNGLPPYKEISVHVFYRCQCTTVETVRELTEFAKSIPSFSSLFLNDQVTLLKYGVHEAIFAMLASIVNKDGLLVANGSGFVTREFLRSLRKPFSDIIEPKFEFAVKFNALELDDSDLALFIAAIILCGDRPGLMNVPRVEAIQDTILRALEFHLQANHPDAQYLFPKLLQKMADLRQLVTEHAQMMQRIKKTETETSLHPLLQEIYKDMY
Summary of the method: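 Cells were seeded at 4000 per well in assay medium containing 2% charcoal/dextran FBS and held 5 hrs at 37 C. Compounds were then added for 18 hrs. CCF4 substrate was applied for 2 hrs at room temperature before fluorescence reading.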

[6] = molecular target: Vitamin D3 receptor (Homo sapiens) (UniProt P11473); experiment: qHTS assay for small molecule antagonists of vitamin D receptor signaling (AID 588541);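 also: receptor activated by calcitriol during compound treatment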
Sequence of Vitamin D3 receptor (Homo sapiens) (P11473 whole entry, looked up): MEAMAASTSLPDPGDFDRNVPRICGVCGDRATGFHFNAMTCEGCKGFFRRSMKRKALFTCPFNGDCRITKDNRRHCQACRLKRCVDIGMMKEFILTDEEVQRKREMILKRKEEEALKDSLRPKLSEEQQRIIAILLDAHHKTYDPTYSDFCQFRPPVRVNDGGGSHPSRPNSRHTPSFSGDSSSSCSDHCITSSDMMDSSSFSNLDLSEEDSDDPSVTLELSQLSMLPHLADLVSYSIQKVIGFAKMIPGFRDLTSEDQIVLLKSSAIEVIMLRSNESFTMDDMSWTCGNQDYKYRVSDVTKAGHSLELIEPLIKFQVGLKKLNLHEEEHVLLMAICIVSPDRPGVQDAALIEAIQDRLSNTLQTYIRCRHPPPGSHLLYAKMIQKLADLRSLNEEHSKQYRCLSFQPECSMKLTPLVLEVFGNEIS
Summary of the method: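 VDR-UAS-bla HEK293T cells in 2% charcoal-stripped FBS were stimulated with 1-alpha,25-dihydroxyvitamin D3 (3 nM final) plus compound for 16 h at 37 C. The beta-lactamase CCF4 readout was normalized to 50 nM agonist and DMSO, and Hill fits gave IC50.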

[7] = molecular target: Retinoic acid receptor RXR-alpha (Homo sapiens) (UniProt P19793); experiment: qHTS assay for small molecule agonists of retinoid X receptor alpha signaling (AID 588544)
Sequence of Retinoic acid receptor RXR-alpha (Homo sapiens) (P19793 whole entry, looked up): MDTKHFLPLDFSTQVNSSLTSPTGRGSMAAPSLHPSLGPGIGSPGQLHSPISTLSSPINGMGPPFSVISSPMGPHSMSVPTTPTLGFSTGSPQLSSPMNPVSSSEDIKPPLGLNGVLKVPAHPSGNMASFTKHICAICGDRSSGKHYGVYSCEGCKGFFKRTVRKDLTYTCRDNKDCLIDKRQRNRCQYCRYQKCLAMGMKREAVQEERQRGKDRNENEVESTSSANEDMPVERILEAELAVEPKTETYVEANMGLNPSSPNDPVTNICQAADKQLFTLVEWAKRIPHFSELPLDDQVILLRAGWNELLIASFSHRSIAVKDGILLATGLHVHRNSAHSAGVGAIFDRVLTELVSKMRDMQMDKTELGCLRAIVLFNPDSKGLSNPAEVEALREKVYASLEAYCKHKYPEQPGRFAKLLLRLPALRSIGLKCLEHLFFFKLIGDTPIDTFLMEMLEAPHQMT

[8] = qHTS assay for small molecule antagonists of retinoid X receptor alpha signaling (AID 588546; active = well fitted inhibition curve with a large enough effect in the signal ratio, with a control signal flat, not every such curve was filed as active; the % refers to the signal ratio;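 also: cells stimulated with 9-cis-retinoic acid as agonist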); details: HEK293T RXRa-UAS-bla, beta-lactamase ratio, antagonist mode; measured here: W530 green channel, cytotoxicity proxy
Summary of the method: (§1)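 Beta-lactamase reporter inhibition, read as CCF4 fluorescence ratio (ex 405, em 460/530 nm) after 2 h at RT. HEK293T UAS-bla cells, 2500/well, were stimulated with 9-cis-RA at 500 or 100 nM final alongside test compound for 18 h at 37 C.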

[9] = molecular target: Retinoic acid receptor RXR-alpha (Homo sapiens) (UniProt P19793); experiment: as above; details: HEK293T RXRa-UAS-bla, beta-lactamase ratio, antagonist mode
Summary of the method: as §1

[10] = molecular target: Thyroid hormone receptor beta (Homo sapiens) (UniProt P10828); experiment: qHTS assay for small molecule antagonists of thyroid hormone receptor beta signaling (AID 588547; active = well fitted inhibition curve with a large enough effect in the signal ratio, with a control signal flat, not every such curve was filed as active; the % refers to the signal ratio;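 also: cells stimulated with 0.4 nM T3 agonist during compound exposure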); details: TR-UAS-bla HEK293, beta-lactamase ratio, antagonist mode, 18 h
Sequence of Thyroid hormone receptor beta (Homo sapiens) (P10828 whole entry, looked up): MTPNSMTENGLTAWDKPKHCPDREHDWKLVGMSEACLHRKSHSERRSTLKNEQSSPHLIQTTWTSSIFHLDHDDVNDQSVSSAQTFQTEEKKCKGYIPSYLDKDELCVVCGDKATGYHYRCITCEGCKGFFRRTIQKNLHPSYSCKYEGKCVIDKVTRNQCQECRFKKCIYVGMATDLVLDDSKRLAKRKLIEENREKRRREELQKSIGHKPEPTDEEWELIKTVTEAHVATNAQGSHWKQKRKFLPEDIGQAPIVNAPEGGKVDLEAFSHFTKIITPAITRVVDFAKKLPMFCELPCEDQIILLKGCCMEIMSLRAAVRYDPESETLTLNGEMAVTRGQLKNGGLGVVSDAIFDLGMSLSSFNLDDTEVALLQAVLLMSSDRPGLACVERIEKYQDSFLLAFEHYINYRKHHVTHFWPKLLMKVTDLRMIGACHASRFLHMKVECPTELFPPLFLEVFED
Summary of the method: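 TR-UAS-bla GripTite HEK293 cells in 2% charcoal/dextran FBS medium; compounds 0.59 nM to 92 uM with T3 at 0.4nM final, 18 h at 37 C. Beta-lactamase read by CCF4 fluorescence (460/530 nm); Hill fits gave IC50 and efficacy.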

[11] = qHTS assay for small molecule activators of the nuclear factor-kappa B (NF-kB) signaling pathway (AID 651749; active = well fitted activation curve with a large enough effect in the signal ratio; the % refers to the signal ratio); details: NF-kB-bla ME-180 cells, beta-lactamase FRET ratio, 16 h; activation: stronger effect = higher value
Summary of the method: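 Incubation lasted 16 hr at 37C in 5% CO2 after 23 nL compound addition to ME-180 NF-kB-bla cells. Activation appears as beta-lactamase-mediated FRET loss.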

[12] = molecular target: Nuclear receptor subfamily 1 group I member 2 (Rattus norvegicus) (UniProt Q9R1A7); experiment: qHTS assay for small molecule activators of the rat pregnane X receptor (rPXR) signaling pathway (AID 651751; call rule not given here); details: rPXR reporter cells, luciferase (One-Glo), 24 h
Sequence of Nuclear receptor subfamily 1 group I member 2 (Rattus norvegicus) (Q9R1A7 whole entry, looked up): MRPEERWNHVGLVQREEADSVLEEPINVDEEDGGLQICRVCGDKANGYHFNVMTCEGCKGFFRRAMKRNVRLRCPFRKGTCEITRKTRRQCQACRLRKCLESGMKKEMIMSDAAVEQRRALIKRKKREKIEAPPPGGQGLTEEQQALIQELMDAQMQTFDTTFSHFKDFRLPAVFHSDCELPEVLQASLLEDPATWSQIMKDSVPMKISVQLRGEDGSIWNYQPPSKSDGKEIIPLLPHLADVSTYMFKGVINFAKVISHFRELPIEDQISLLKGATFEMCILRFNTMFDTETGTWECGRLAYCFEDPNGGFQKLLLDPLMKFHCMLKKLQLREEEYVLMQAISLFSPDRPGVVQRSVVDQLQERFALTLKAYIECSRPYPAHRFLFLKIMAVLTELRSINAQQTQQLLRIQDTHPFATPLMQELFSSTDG

[13] = qHTS assay for small molecule activators of the human pregnane X receptor (PXR) signaling pathway (AID 720659; call rule not given here)
[14] = NFAT Signaling Pathway (AID 444; active = well fitted curve in either direction with a large enough effect, not every such curve was filed as active;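 also: carbachol stimulus at about its EC50 of 1 µM final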); details: Jurkat NFAT-bla M1, carbachol, beta-lactamase ratio, 5 h; at 17.2 µM (top of the series) unless noted
Summary of the method: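 Jurkat cells with NFAT-driven β-lactamase reporter and co-expressed M1 receptor, stimulated with carbachol (final 1 uM, ~EC50), compound titration, 5 h at 37 °C. CCF4 loaded 1 h at RT; 460/530 nm ratio gave %activity and AC50.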

[15] = qHTS assay for small molecule agonists of retinoid X receptor alpha signaling (AID 588544); details: HEK293T RXRa-UAS-bla, beta-lactamase reporter, 18 h; 530 nm emission
[16] = Stat Signaling Pathway (AID 446; active = well fitted curve in either direction with a large enough effect, not every such curve was filed as active;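 also: ME-180 cervical cancer cells given 40 pM IL-6 alongside compound; SIE-controlled beta-lactamase reporter measured as 460/530 nm FRET emission ratio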)
Summary of the method: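 ME-180 SIE-bla cells; overnight plating; cpd + IL-6 40 pM, 5 h, 37 C; LiveBLAzer 2.5 h RT; 460/530 nm emission ratio. Normalized to 300 pM IL-6 and 125 nM JAK inhibitor controls.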

[17] = molecular target: Glucocorticoid receptor (Homo sapiens) (UniProt P04150); experiment: GR-EFC Redistribution (AID 451); details: CHO-K1 GR-EFC translocation, beta-gal luminescence, 2 h; also: potency is read from the fitted curve at half-maximal effect
Summary of the method: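 CHO-K1 cells expressing nuclear EA and GR-ED fragments of b-gal; compounds titrated up to 46 uM final, 2 h at 37 C. GR nuclear translocation read as complemented b-gal luminescence after 1 h RT detection.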

[18] = molecular target: 3',5'-cyclic-AMP phosphodiesterase 4B (Homo sapiens) (UniProt Q07343); experiment: qHTS Assay for Inhibitors of PDE-IV (AID 607; active = well fitted activation curve with a large enough effect in the main read-out, with a control signal flat, not every such curve was filed as active)
Sequence of 3',5'-cyclic-AMP phosphodiesterase 4B (Homo sapiens) (Q07343 whole entry, looked up): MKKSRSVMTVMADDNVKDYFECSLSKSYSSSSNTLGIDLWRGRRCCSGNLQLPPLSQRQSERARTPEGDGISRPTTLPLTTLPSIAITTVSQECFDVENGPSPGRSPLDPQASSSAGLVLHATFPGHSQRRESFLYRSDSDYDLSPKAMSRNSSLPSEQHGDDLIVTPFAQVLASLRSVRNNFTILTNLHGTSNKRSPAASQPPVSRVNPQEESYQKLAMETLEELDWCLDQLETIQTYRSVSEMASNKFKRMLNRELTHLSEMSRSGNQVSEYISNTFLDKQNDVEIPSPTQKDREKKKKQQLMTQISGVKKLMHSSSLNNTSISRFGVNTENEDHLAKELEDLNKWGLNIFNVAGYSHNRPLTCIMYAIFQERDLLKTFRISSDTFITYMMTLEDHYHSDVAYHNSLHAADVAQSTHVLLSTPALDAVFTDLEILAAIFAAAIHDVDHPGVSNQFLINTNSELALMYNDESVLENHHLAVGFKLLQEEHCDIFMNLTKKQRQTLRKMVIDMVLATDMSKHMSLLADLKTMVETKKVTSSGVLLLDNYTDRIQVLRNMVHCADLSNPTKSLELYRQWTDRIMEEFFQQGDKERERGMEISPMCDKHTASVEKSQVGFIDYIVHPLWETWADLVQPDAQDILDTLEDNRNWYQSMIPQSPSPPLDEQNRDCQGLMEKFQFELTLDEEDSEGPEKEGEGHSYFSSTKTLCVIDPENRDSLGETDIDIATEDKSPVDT
Summary of the method: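 ACTOne HEK293 cells carry a modified cAMP-gated CNG channel and express endogenous PDE4; plated 1000 cells/well, compounds up to 22.9 uM final. Membrane-potential dye fluorescence (ex 535/em 590) was read; parental cells received 10 uM forskolin + 100 uM RO 20-1724.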

[19] = molecular target: Cytochrome P450 2C9 (Homo sapiens) (UniProt P11712); experiment: qHTS Assay for Inhibitors and Substrates of Cytochrome P450 2C9 (AID 883; active = well fitted curve in the direction sought with a large enough effect; an effect the other way counts as inactive or inconclusive; also: nearly all actives have a fitted effect of over 60% in size)
Sequence of Cytochrome P450 2C9 (Homo sapiens) (P11712 whole entry, looked up): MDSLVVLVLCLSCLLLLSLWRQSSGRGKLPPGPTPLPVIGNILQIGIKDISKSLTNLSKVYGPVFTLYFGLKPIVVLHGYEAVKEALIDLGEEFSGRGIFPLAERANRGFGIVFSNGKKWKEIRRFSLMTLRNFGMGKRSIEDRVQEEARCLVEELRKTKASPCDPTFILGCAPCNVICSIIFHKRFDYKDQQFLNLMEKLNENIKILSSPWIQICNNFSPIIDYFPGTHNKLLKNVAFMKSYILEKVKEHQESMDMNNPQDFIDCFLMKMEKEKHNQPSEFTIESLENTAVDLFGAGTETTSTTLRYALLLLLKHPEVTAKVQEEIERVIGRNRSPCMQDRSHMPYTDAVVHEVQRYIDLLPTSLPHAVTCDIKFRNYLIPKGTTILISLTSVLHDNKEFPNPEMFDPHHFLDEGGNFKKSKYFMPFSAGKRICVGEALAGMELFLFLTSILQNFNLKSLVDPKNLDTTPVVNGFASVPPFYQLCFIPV
Summary of the method: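 Signal: luciferase luminescence reporting luciferin produced by CYP2C9. Conditions: 10nM enzyme, Luciferin-H 100uM at KM, 25mM KPO4, 37C, 60 min NADPH-driven reaction. Reference: 57uM sulphaphenazole as 100% inhibition.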

[20] = Inducers of the Endoplasmic Reticulum Stress Response (ERSR) in human glioma: Validation (AID 504836; active = well fitted curve in the direction sought with a large enough effect; an effect the other way counts as inactive or inconclusive)
Summary of the method: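 Stably transfected U87-MG glioma cells carrying a GRP78-based luciferase sensor; 16 h compound incubation. Luminescence end-point read 10 min after Bright-Glo addition at room temperature.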

FC(F)(F)c1ccc(Cl)cc1
Potency [1]: inactive | Potency [2]: inactive | activation [3]: 3.21% (inactive) and 2.89% (inactive) | Potency [4]: inactive | Potency [5]: inactive | Potency [6]: inactive | Potency [7]: inactive | max response [8]: -9.15% | max response [9]: -8.02% (inactive) | activity change % (negative = inhibition) [10]: 6.64% (inactive) | activation [11]: 0.334% (inactive) and 1.17% (inactive) | max response [12]: -0.484% (inactive) and -1.67% (inactive) | outcome [13]: inactive

O=C(Nc1ccncc1)c1c(O)c2ccccc2n(Cc2ccccc2)c1=O
activity change, negative = inhibition [14]: 22.9% (inactive)

O=[N+]([O-])c1cc(C(F)(F)F)cc([N+](=O)[O-])c1Cl
Potency [1]: inactive | Potency [2]: inactive | activation [3]: -1.74% (inactive) | Potency [4]: inactive | Potency [5]: inactive | Potency [6]: inactive | max response [15]: 2.71% | Potency [7]: inactive | max response [8]: 0.867% | max response [9]: 20% (inactive) | activity change % (negative = inhibition) [10]: -4.32% (inactive) | activation [11]: -0.593% (inactive) | max response [12]: -2.25% (inactive) | outcome [13]: inactive

CN(C)c1ccc(N=O)cc1
Potency [1]: inactive | activation [3]: -4.92% (inactive)

OC(Cc1ccccc1)(c1ccccc1)C1CN2CCC1CC2 (stereo not given)
activity change, negative = inhibition [14]: -83.4% (active) | outcome [16]: inactive

OC(c1ccc(Cl)cc1)(c1ccc(Cl)cc1)C(Cl)(Cl)Cl
Potency [1]: inactive | Potency [2]: inactive | activation [3]: 3.21% (inactive) and 2.17% (inactive) | Potency [4]: inactive | Potency [6]: inactive | max response [15]: -15% | Potency [7]: inactive | max response [8]: -2.98% | max response [9]: 3.94% (inactive) | activity change % (negative = inhibition) [10]: -3.99% (inactive) | activation [11]: -0.969% (inactive) | max response [12]: -0.762% (inactive) and 6.21% (inactive) | outcome [13]: inactive

C#CCO
Potency [4]: inactive | Potency [5]: inactive | Potency [6]: inactive | max response [15]: 3.2% | Potency [7]: inactive | max response [8]: -7.57% | max response [9]: 24.4% (inactive) | activity change % (negative = inhibition) [10]: -4.81% (inactive) | max response [12]: 1.29% (inactive) | outcome [13]: inactive

CCOc1ccc(-n2c(O)c(C=Nc3ccc(N(CC)CC)cc3)c(=O)[nH]c2=O)cc1
outcome [16]: inactive

CC[C@H](CO)NC(=O)[C@H]1C=C2c3cccc4[nH]cc(c34)C[C@H]2N(C)C1
Potency [17]: > 46 µM (inactive) | outcome [18]: inactive

O=c1ccc2cc(O[C@@H]3O[C@@H](CO)[C@@H](O)[C@@H](O)[C@H]3O)c(O)cc2o1
outcome [18]: inactive

OC[C@H]1CCCN2CCCC[C@@H]12
outcome [18]: inactive | Potency [19]: inactive

C=C(C)[C@H]1[C@H]2OC(=O)[C@@H]1[C@]1(O)C[C@H]3O[C@]34C(=O)O[C@H]2[C@]14C
outcome [18]: inactive

C[C@H]1CC[C@@H]2[C@@H](C)C(=O)O[C@H]3O[C@@]4(C)CC[C@@H]1[C@]32OO4
outcome [18]: inactive

CC1=CC(=O)C2=C(C)C[C@H](O)[C@@H]3[C@@H](OC(=O)[C@H]3C)[C@H]12
Potency [17]: > 46 µM (inactive) | Potency [19]: inactive

COc1cc2c(cc1O)CCN[C@H]2C
Potency [17]: > 46 µM (inactive) | Potency [19]: inactive

CC(C)(O)[C@H]1[C@H]2OC(=O)[C@@H]1[C@]1(O)C[C@H]3O[C@]34C(=O)O[C@H]2[C@]14C
Potency [17]: > 46 µM (inactive) | outcome [18]: inactive

COc1cc2c(cc1OC)-c1c(OC)c(OC)c(CO)c3c1[C@H](C2)N(C)CC3
Potency [17]: > 46 µM (inactive) | outcome [18]: inactive | Potency [19]: inactive

CN1CCC(OC(=O)C2c3ccccc3Oc3ccccc32)CC1
outcome [16]: inactive

Oc1cc2c(cc1O)[C@H]1c3ccccc3CN[C@H]1CC2
outcome [18]: inactive

COc1cc2c(cc1OC)-c1c(O)c(OC)cc3c1[C@@H](C2)N(C)CC3
Potency [17]: > 46 µM (inactive) | outcome [18]: inactive | Potency [19]: inactive

C[C@@]12CCC[C@](C)(C(=O)O)[C@@H]1CCc1ccc(O)cc12
Potency [17]: > 46 µM (inactive) | Potency [19]: inactive

COC1=C[C@H]2[C@@H]3Cc4ccc(OC)c(O)c4[C@@]2(CCN3C)CC1=O
Potency [17]: > 46 µM (inactive) | outcome [18]: inactive | Potency [19]: inactive

COC[C@H]1OC(=O)c2coc3c2[C@@]1(C)C1=C(C3=O)[C@H]2CCC(=O)[C@@]2(C)C[C@H]1OC(C)=O
outcome [18]: inactive

CCCCOC(=O)NS(=O)(=O)c1sc(CC(C)C)cc1-c1ccc(Cn2c(CC)nc3c(C)cc(C)nc32)cc1
outcome [20]: inactive

[N-]=[N+]=Nc1ccc(C(=O)CSC[C@H](NC(=O)CC[C@H](N)C(=O)O)C(=O)NCC(=O)O)cc1
outcome [20]: inactive

CC1(C)C(=O)N(CCN2CCC(C(=O)c3ccc(F)cc3)CC2)c2ccccc21
outcome [20]: inactive

Nc1ncnc2c1c(-c1ccc(Oc3ccccc3)cc1)cn2C1CCCC1
outcome [20]: inactive

O=C1C(SCCO)=C(SCCO)C(=O)c2ccccc21
outcome [20]: inactive

C1CCC(N=C(NC23CC4CC(CC(C4)C2)C3)N2CCOCC2)CC1
outcome [20]: inactive

COc1ccccc1CNCCCCCCNCCCCCCCCNCCCCCCNCc1ccccc1OC
outcome [20]: inactive
